# Source: PubChem BioAssay (Tox21)
# Results filed as inconclusive are left out. A number with no mark means an inactive call. Active and inactive are the calls of the source. The call rests on the fitted dose curve.
# Experiment: qHTS assay for small molecule disruptors of the mitochondrial membrane potential - cell viability (AID 720634);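 further: human HepG2 liver cancer cells; nearly all actives have a fitted effect of over 20% in size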
# Conditions: HepG2 viability, ATP luminescence (CellTiter-Glo), 1 h; series mostly up to 83.2 µM
# Source text: U.S. Tox21 Program National Center for Advancing Translational Sciences [NCATS] NIH Chemical Genomics Center [NCGC] U.S. Environmental Protection Agency [EPA] National Institutes of Environmental Health Sciences [NIEHS] National Toxicology Program [NTP] U.S. Food and Drug Administration [FDA] Tox21 Assay Overview: Mitochondrial membrane potential (MMP), one of the parameters for mitochondrial function, is generated by mitochondrial electron transport chain that creates an electrochemical gradient by a series of redox reactions. This gradient drives the synthesis of ATP, a crucial molecule for various cellular processes. Measuring MMP in living cells is commonly used to assess the effect of chemicals on mitochondrial function; decreases in MMP can be detected using lipophilic cationic fluorescent dyes. […] The dye accumulates in the mitochondria of healthy cells as aggregates, with red fluorescence. The mitochondrial potential decreases and the dye could not accumulate in the mitochondria and remains in the cytoplasm in monomers, with green fluorescence. In addition to the mitochondrial potential assay, these cells were also used to test the cytotoxicity by determining the cell viability in the culture based on the quantitation of ATP present. The cytotoxicity was measured in the same assay well of MMP assay.
# Tox21 Assay Protocol Summary: 2,000 HepG2 cells in 5 uL/well were dispensed into black, clear-bottom 1536-well plates using a Multidrop Combi (Thermo Scientific) dispenser. The assay plates were incubated for an overnight at 37 C to allow cells to attach to the wells, followed by the transfer of 23 nL compound or DMSO vehicle by a pin tool (Kalypsys). The plates were incubated for 1 hr at 37 C and 5% CO2, followed by the addition of 5 uL of 2X m-MPI dye into each well using Flying Reagent Dispenser (Aurora Discovery) and then CellTiter-Glo reagent was added at 4 uL/well and incubated 30 min at room temperature. Then luminescence intensity was quantified on a ViewLux CCD-based plate reader.
# On the % scale 0 is the no-effect control and ±100 the full control effect.
SMILES,outcome,"activity change, negative = cytotoxicity"
C1=CCC(c2ccccc2)CC1 (stereo not given),inactive,
C=CC(C)(O)CC/C=C(\C)CC (stereo not given),inactive,
CCCCOC(=O)C(C)OC(=O)CCC (stereo not given),inactive,
O=C(O)c1ccccc1C(=O)Nc1ccc(S(=O)(=O)Nc2nccs2)cc1,inactive,
CCCCCCCCCCCCC1CO1 (stereo not given),inactive,
Nc1c(NC/C=C\COc2cc(CN3CCCCC3)ccn2)c(=O)c1=O,inactive,
CC(C)COC(=O)COc1ccc(Cl)cc1Cl,inactive,
CCCCCC1CCCC(=O)O1 (stereo not given),inactive,
CC(Cl)COP(=O)(OCC(C)Cl)OCC(C)Cl (stereo not given),inactive,
Nc1ccc(S(=O)(=O)Nc2ccccn2)cc1,inactive,
Cc1ccccc1C,inactive,
C=CCCCCCCCCCCC,,9.56% [at 8.08 µM]
CCCCC/C=C/CC(=O)OC,inactive,
CC1=CC[C@H](CC=O)C1(C)C,inactive,
CCN(Cc1cccc(S(=O)(=O)O)c1)c1ccccc1,inactive,
CN(C)CCCNCCC#N,inactive,
O=C(/C=C/c1ccccc1)NCCO,inactive,
F[Si-2](F)(F)(F)(F)F,inactive,
COC(=O)CCC(=O)O,inactive,
COc1ccc(N=Nc2cc(C)c(N=Nc3ccc(S(=O)(=O)O)cc3)cc2OC)cc1,inactive,

SMILES,outcome,"activity change, negative = cytotoxicity"
CCCOCCOCCOCCO,inactive,
COc1ccc(OC)c(NC(=O)CC(C)=O)c1,inactive,
COc1cc([N+](=O)[O-])ccc1N,inactive,
CCCOC(=O)CCCCC(=O)OCCC,inactive,
CC(=O)OC(C)c1ccccc1 (stereo not given),inactive,
COc1cc2c(Nc3ccc(Br)cc3F)ncnc2cc1OCC1CCN(C)CC1,inactive,
CCOC(=O)C(C)(C)C,inactive,
COc1cc2c3cc1Oc1cc(ccc1O)C[C@@H]1c4c(cc(OC)c(O)c4Oc4ccc(cc4)C[C@@H]3N(C)CC2)CC[N+]1(C)C,inactive,
CC(C)=CC(C)(C)C,inactive,
NS(=O)(=O)c1ccccc1OC(F)(F)F,inactive,
CCCO,inactive,
O=C1CC[C@H](C(=O)N2CCCCC2)N1,inactive,
CN[C@@H]1[C@H](O)[C@H](NC)[C@H]2O[C@@]3(O)C(=O)C[C@@H](C)O[C@H]3O[C@@H]2[C@H]1O,inactive,
CC1(N)CCC(C(C)(C)N)CC1 (stereo not given),inactive,
C[C@H]1O[C@H](O[C@H]2[C@H](O)[C@@H](O)[C@@H](O[C@H]3[C@H](O)[C@@H](O)[C@H](O)O[C@@H]3CO)O[C@@H]2CO)[C@H](O)[C@@H](O)[C@@H]1N[C@H]1C=C(CO)[C@@H](O)[C@H](O)[C@H]1O,inactive,
CCCCCCCC/C=C\CCCCCCCC(=O)OC[C@@H](O)[C@H]1OC[C@H](O)[C@H]1O,inactive,
CCCCCC1Nc2cc(C(F)(F)F)c(S(N)(=O)=O)cc2S(=O)(=O)N1 (stereo not given),inactive,
COCC(=O)Nc1c(I)c(C(=O)NCC(O)CO)c(I)c(C(=O)N(C)CC(O)CO)c1I (stereo not given),inactive,
CC1CCC(C(C)(C)S)C(=O)C1 (stereo not given),inactive,
COc1cc(C=O)ccc1OC(=O)C(C)C,inactive,
